Consider nine sequences from PMC8384837, “Expanding the binding specificity for RNA recognition by a PUF domain”.

Holding throughout (experiment): yeast three-hybrid, YBZ-1, SC-Leu-His + 0.5 mM 3-AT, 4 days
Holding throughout (details): tags: N-Gal4 AD-HA kept; label: inside an RPR1-promoter hybrid RNA with tandem MS2 sites; ssRNA

One test concerns the target PUM1 PUF domain R3-GHP (Homo sapiens, UniProt Q14671 828-1176, C935G;R936H;Q939P). A digest of the protocol:
(§1)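 Pumilio-1 PUF domain libraries, randomized (NNK) at the three base-contacting residues of each repeat, were co-expressed with matching RNA elements from a centromeric plasmid in strain YBZ-1 (LexA–MS2 coat fusion, HIS3 reporter). Transformants were plated on SC-Leu (input) and SC-Leu-His + 0.5 mM 3-AT (selection) for four days, and repeat regions were PCR-amplified and Illumina-sequenced. The interaction score is the log2 change in variant frequency from input to selection, with pseudocount 1 where absent.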

The next test deals with PUM1 PUF domain R7-RIL (Homo sapiens, UniProt Q14671 828-1176, S1079R;N1080I;E1083L). Put shortly:
as §1

Another test concerns the target PUM1 PUF domain R5-RMP (Homo sapiens, UniProt Q14671 828-1176, C1007R;R1008M;Q1011P). Put shortly: as §1
A further test has as its target PUM1 PUF domain R8-AYK (Homo sapiens, UniProt Q14671 828-1176, N1122A;Q1126K). A digest of the protocol:
as §1

For the next test, the target named is T1, PUM1 PUF domain R6-SWA (Homo sapiens, UniProt Q14671 828-1176, N1043S;Y1044W;Q1047A).
T1 sequence: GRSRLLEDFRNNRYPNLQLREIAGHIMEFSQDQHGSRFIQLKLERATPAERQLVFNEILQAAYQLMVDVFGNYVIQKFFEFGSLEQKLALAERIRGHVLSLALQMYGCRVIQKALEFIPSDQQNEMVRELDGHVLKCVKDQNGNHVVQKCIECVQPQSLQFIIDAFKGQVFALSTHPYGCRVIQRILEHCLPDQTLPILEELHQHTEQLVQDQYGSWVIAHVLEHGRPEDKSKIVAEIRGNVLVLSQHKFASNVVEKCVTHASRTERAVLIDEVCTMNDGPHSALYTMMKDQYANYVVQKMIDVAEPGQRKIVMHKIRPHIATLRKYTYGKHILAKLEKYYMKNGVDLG
A digest of the protocol: as §1

Another test concerns the target PUM1 PUF domain R2-NRG (Homo sapiens, UniProt Q14671 828-1176, Y900R;Q903G). A digest of the protocol: as §1
For the next test, the target named is PUM1 PUF domain R8-RFL (Homo sapiens, UniProt Q14671 828-1176, N1122R;Y1123F;Q1126L). A digest of the protocol:
as §1

The next test concerns the target T2, PUM1 PUF domain R6-YWV (Homo sapiens, UniProt Q14671 828-1176, N1043Y;Y1044W;Q1047V).
T2 sequence: T1 sequence with S216Y, A220V
Put shortly:
as §1

The next test addresses PUM1 PUF domain R3-WCG (Homo sapiens, UniProt Q14671 828-1176, C935W;R936C;Q939G). Put shortly:
as §1

Another test concerns the target PUM1 PUF domain R2-GWG (Homo sapiens, UniProt Q14671 828-1176, N899G;Y900W;Q903G). Put shortly: as §1

Numbering of substitutions follows the chain as printed.

As to “GGCUAGAACUAGUGGAUCCCCCGGCGCCCGGCGGCUCGAGCCCGGGUAAGUGUAAUUAGUCUGCAUGCCGCCGGGCGCCAUGCCUGCAGGUCGACUCUAGAAAACAUG”, in the test with PUM1 PUF domain R3-GHP, the binding signal was 4.31 log2 enrichment (interaction score). Take “GGCUAGAACUAGUGGAUCCCCCGGCGCCCGGCGGCUCGAGCCCGGGUAAGUUUAAAUAGUCUGCAUGCCGCCGGGCGCCAUGCCUGCAGGUCGACUCUAGAAAACAUG”: the binding signal with PUM1 PUF domain R7-RIL is 2.38 log2 enrichment (interaction score). “GGCUAGAACUAGUGGAUCCCCCGGCGCCCGGCGGCUCGAGCCCGGGUAAGUGUAAAUAGUCUGCAUGCCGCCGGGCGCCAUGCCUGCAGGUCGACUCUAGAAAACAUG”: the binding signal with PUM1 PUF domain R5-RMP is 0.45 log2 enrichment (interaction score); in the test with PUM1 PUF domain R8-AYK, 2.5 log2 enrichment (interaction score); with PUM1 PUF domain R6-SWA, 1.55 log2 enrichment (interaction score); in the test with PUM1 PUF domain R2-NRG, 2.44 log2 enrichment (interaction score); in the test with PUM1 PUF domain R8-RFL, 4.7 log2 enrichment (interaction score). Consider “GGCUAGAACUAGUGGAUCCCCCGGCGCCCGGCGGCUCGAGCCCGGGUAAGUGAAAAUAGUCUGCAUGCCGCCGGGCGCCAUGCCUGCAGGUCGACUCUAGAAAACAUG”, for which the results for the binding signal with PUM1 PUF domain R6-YWV and in the test with PUM1 PUF domain R6-SWA were 4.97 log2 enrichment (interaction score) and 3.21 log2 enrichment (interaction score), respectively. With “GGCUAGAACUAGUGGAUCCCCCGGCGCCCGGCGGCUCGAGCCCGGGUAAGUGUAAGUAGUCUGCAUGCCGCCGGGCGCCAUGCCUGCAGGUCGACUCUAGAAAACAUG”, the results for the binding signal with PUM1 PUF domain R3-GHP and with PUM1 PUF domain R3-WCG were 4.47 log2 enrichment (interaction score) and 4.13 log2 enrichment (interaction score), respectively. As to “GGCUAGAACUAGUGGAUCCCCCGGCGCCCGGCGGCUCGAGCCCGGGUAAGCGUAAAUAGUCUGCAUGCCGCCGGGCGCCAUGCCUGCAGGUCGACUCUAGAAAACAUG”, the results for the binding signal with PUM1 PUF domain R8-AYK and with PUM1 PUF domain R8-RFL were 4.11 log2 enrichment (interaction score) and 5.36 log2 enrichment (interaction score), respectively.

Consider “GGCUAGAACUAGUGGAUCCCCCGGCGCCCGGCGGCUCGAGCCCGGGUAAGUGUCAAUAGUCUGCAUGCCGCCGGGCGCCAUGCCUGCAGGUCGACUCUAGAAAACAUG”, for which the binding signal with PUM1 PUF domain R5-RMP was 4.09 log2 enrichment (interaction score). As to “GGCUAGAACUAGUGGAUCCCCCGGCGCCCGGCGGCUCGAGCCCGGGUAAGUGUAAAAAGUCUGCAUGCCGCCGGGCGCCAUGCCUGCAGGUCGACUCUAGAAAACAUG”, the binding signal in the test with PUM1 PUF domain R2-GWG is 3.32 log2 enrichment (interaction score); in the test with PUM1 PUF domain R2-NRG it was 2.91 log2 enrichment (interaction score). For “GGCUAGAACUAGUGGAUCCCCCGGCGCCCGGCGGCUCGAGCCCGGGUAAGUGUAAAGAGUCUGCAUGCCGCCGGGCGCCAUGCCUGCAGGUCGACUCUAGAAAACAUG”, the binding signal in the test with PUM1 PUF domain R2-GWG is 2.13 log2 enrichment (interaction score).
